High-throughput results as filed in PubChem BioAssay.
Shown are actives, neighbours in structure and some others; about 12% of the full set was active somewhere.
G9a block: qHTS Assay for Inhibitors of Histone Lysine Methyltransferase G9a | Histone-lysine N-methyltransferase EHMT2 (Homo sapiens), Q96KQ7 | G9a H3K9 monomethylation, AlphaScreen, 2 h | hit rate 8.8% among 350,000 | Potency, µM (series often up to 102 µM), for inactives: at the top dose activity, negative = inhibition, actives largely listed as inhibitors; note: % is set by controls: 0 for no effect and ±100 for the full control effect; nearly all actives have a fitted effect of over 75% in size
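Quantitative HTS format: methyltransferase activity on a biotin-tagged H3K9 peptide is measured by AlphaScreen, using a rabbit anti-monomethyl-H3K9 antibody with streptavidin donor and anti-IgG acceptor beads. Final levels are 20 nM enzyme, 500 nM peptide, 20 uM SAM; 2 h RT.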
HP1b chromo inh: HTS for Inhibitors of HP1-beta Chromodomain Interactions with Methylated Histone Tails; AlphaScreen HP1-beta / biotin-H3K9me3 peptide binding; Potency, µM (titrated, usually from 114 µM), inactives show top-dose activity change, negative = inhibition, hits mostly inhibitors; hit rate 0.56% among 390,000; note: nearly all actives have a fitted effect of over 70% in size
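AlphaScreen: HP1-beta (50 nM) preformed 30 min with biotin-H3(1-18)K9me3 peptide (50 nM) in PBS pH 7.4, 0.01% Tween-20. Compound added for 30 min at RT, then streptavidin donor/nickel chelate acceptor beads (10 ug/mL) for 30 min.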
JMJD2A Tudor: qHTS Assay for Inhibitors of JMJD2A-Tudor Domain | hit rate 4.4% among 390,000 | AID 504339, 2011 | Potency, µM (series often up to 114 µM), for inactives: at the top dose activity change, negative = inhibition, most hits filed as inhibitors | AlphaScreen JMJD2A-Tudor / H3K4me3 peptide binding; note: % is set by controls: 0 for no effect and ±100 for the full control effect; nearly all actives have a fitted effect of over 50% in size
Target sequence (O75164 whole entry, looked up, the tested form may be a part): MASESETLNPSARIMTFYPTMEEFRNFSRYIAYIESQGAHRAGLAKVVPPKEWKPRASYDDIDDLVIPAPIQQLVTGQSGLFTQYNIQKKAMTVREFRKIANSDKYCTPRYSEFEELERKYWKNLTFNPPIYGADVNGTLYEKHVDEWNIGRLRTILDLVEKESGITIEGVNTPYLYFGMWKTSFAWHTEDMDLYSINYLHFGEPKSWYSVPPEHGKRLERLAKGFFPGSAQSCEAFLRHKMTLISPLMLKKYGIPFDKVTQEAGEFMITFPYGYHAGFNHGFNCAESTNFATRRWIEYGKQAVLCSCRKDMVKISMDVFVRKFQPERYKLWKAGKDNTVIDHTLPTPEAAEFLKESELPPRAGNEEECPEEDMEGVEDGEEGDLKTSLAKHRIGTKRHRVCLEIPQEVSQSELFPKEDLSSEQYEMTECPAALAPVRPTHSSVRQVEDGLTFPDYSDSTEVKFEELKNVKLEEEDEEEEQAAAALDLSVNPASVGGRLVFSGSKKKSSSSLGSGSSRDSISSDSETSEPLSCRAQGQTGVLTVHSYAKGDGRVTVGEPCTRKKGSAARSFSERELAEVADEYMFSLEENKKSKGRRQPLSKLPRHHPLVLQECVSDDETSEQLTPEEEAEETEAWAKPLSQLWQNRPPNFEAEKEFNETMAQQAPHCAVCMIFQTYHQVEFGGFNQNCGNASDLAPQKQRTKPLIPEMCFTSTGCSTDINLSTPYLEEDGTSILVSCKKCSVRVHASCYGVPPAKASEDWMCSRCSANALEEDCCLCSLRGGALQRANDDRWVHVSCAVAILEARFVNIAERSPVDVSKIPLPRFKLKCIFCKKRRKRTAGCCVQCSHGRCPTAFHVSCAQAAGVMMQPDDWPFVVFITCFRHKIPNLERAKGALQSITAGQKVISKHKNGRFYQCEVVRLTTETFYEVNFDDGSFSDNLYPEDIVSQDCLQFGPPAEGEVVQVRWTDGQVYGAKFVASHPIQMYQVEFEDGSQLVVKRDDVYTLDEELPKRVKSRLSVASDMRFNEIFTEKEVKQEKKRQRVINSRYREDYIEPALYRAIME
L3MBTL1 inh: qHTS Assay for the Inhibitors of L3MBTL1 | Lethal(3)malignant brain tumor-like protein 1 (Homo sapiens), Q9Y468 | AlphaScreen L3MBTL1–H3K9me1 peptide binding | Potency, µM (doses to about 57.1 µM), without a hit: at the highest dose activity, negative = inhibition, hits mostly inhibitors | hit rate 0.66% among 230,000 | AID 485360, 2010; note: % is set by controls: 0 for no effect and ±100 for the full control effect; nearly all actives have a fitted effect of over 60% in size
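L3MBTL1 (50 nM) pre-complexed 30 min with biotinylated H3(1-15)K9me1 peptide (75 nM), then compounds added for 30 min at room temperature; AlphaScreen streptavidin donor/nickel chelate acceptor beads (10 ug/mL final) read after 30 min dark incubation.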
Sfp PPTase inh: qHTS Assay for Inhibitors of Bacillus subtilis Sfp phosphopantetheinyl transferase (PPTase); hit rate 3.5% among 310,000; Potency, µM, without a hit: largest response in the series, negative = inhibition, actives largely listed as inhibitors; Biochemical Sfp PPTase activity, qHTS; AID 1490, 2009;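 note: the enzyme is Sfp with the accession as filed and its product quenches rhodamine fluorescence; 0% = enzyme reaction without inhibitor and -100% = no enzyme wells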
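Reaction rates are the 30-min fluorescence difference (ex 525, em 598 nm) in wells containing 15 nM Sfp, 5 uM rhodamine-CoA and 12.5 uM BHQ-2-YbbR at pH 7.6 with 10 mM MgCl2.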
BAZ2B inh: qHTS Assay for Inhibitors of BAZ2B | Potency, µM (series often up to 114 µM), inactives show at the top dose activity change, negative = inhibition, most hits filed as inhibitors | Bromodomain adjacent to zinc finger domain protein 2B (Homo sapiens), Q9UIF8 | AlphaScreen BAZ2B-H3K14Ac peptide displacement | AID 504333, 2011 | hit rate 4.4% among 360,000; note: % is set by controls: 0 for no effect and ±100 for the full control effect; nearly all actives have a fitted effect of over 60% in size
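Compounds, titrated to a top concentration of 110 uM, were incubated 30 min at room temperature with preformed BAZ2B/acetyl-K14 H3 peptide complex (50 nM each). Proximity signal was measured by AlphaScreen after 20 min with beads.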
Starred values were filed as active, the others as inactive; ? = inconclusive; · = no result shown; [ ] = another dose, or the depositor's remark. Calls come from the whole dose curve; as a rule, active = well fitted curve in the direction sought with a large enough effect; inconclusive = small, poorly fitted or top-dose-only effect, or another doubt; inactive = no such curve, though single readings can be large; an effect the other way counts as inactive or inconclusive. Potency is the fitted concentration of half-maximal effect.

SMILES	G9a block	HP1b chromo inh	JMJD2A Tudor	L3MBTL1 inh	Sfp PPTase inh	BAZ2B inh
O=C1C=C(O)c2[nH]c(=O)ccc2C1=O	·	-9.8%	10µM*	·	·	·
COc1ccc(C(NCC(=O)NC(C)c2ccc(Cl)cc2)c2ccccc2)cc1 (configuration not stated)	5.9%[2.33 µM]	?	25.1µM*	·	?	79.4µM*
Cc1cc(NC(=O)C(C)SCC(=O)N(Cc2ccccc2)c2ccccc2)no1 (configuration not stated)	-7.7%	6.2%	-12.1%	-0.2%	·	5.2%
COc1cccc(NC(=O)c2ccc3c(c2)OCCO3)c1	8.5%	24.0%	-1.4%	·	16.4%	1.0%
Cc1ccccc1NC(=O)CSc1nnc(-c2ccco2)n1N	7.94µM*	?	-18.7%	-6.9%	·	12.7%
Cc1ccccc1CCNC(=O)C1CC(O)CN1C(=O)Nc1ccccc1 (configuration not stated)	·	32.7%	-9.6%	1.4%	6.3%	-1.6%
O=C(N/N=C/c1cc(Br)cc(Br)c1O)c1cccc(S(=O)(=O)N2CCOCC2)c1	45.1%[59 µM]	0.3%	89.1µM*	·	14.0%	-1.2%
O=C(O)C1Cc2ccccc2CN1C(=O)CSc1nnc2ccccn12 (configuration not stated)	50.1µM*	-4.9%	-21.0%	·	-19.1%	·
O=S(=O)(Nc1ccc2c(c1)OCCO2)c1c(F)cccc1F	39.8µM*	19.3%	-12.2%	·	-4.2%	-8.2%
Cc1cccc(CSc2ccc(S(=O)(=O)N3CCCC3)cn2)c1	14.1µM*	140.7%	80.1%	154.5%	·	54.1%
OCCN1CCN(c2ncnc3c2c(-c2ccccc2)cn3-c2ccc(Br)cc2)CC1	35.5µM*	-33.3%	35.5µM*	·	22.4µM*	44.7µM*
CCOc1ccc(CNC(=O)c2ccc3nc(C(C)C)oc3c2)cc1	0.6%[59 µM]	8.9%[57 µM]	-15.7%	·	·	5.4%
N#CCc1nc2ccc(S(=O)(=O)N3CCOCC3)cc2s1	-28.6%	24.0%	-26.4%	-14.2%	-2.4%	-20.5%
CC(C)c1ccc(S(=O)(=O)N2CCN(C(=O)[C@@H]3CCCN3C(=O)c3cccs3)CC2)cc1	44.7µM*	28.6%	-9.0%	0.2%	·	-2.5%
N#C/C(=C(/O)CCl)c1nc(-c2ccccc2)cs1	·	-7.1%	-35.9%	-11.5%	-14.8%	?
CCOC(=O)CN1CC23C=CC(O2)C(C(=O)N2CCN(c4ccc(F)cc4)CC2)C3C1=O (configuration not stated)	-50.5%	22.2%	-20.8%	-5.9%	4.2%	-2.4%
O=C(Cn1c2ccccc2c(=O)c2ccccc21)N/N=C/c1cc([N+](=O)[O-])ccc1N1CCCCCC1	23.2%[12.7 µM]	56.0%	-27.4%	2.2%	11.2µM*	-9.7%
CCc1ccccc1-n1nnnc1SCC(=O)Nc1ccc(N2CCN(C)CC2)cc1	50.1µM*	49.7%	10.1%	·	5.8%	?
Cc1ccc(NC(=O)CSc2nc3nccnc3c(=O)n2CCc2c[nH]c3ccccc23)cc1C	4.1%[59 µM]	11.2%	-19.7%	·	·	-0.3%
N#Cc1nc(Nc2cc(F)cc(F)c2)c2ncn(CCCO)c2n1	·	·	-7.1%	·	·	·
Cc1ccc(-n2cccc2/C=C2/C(=N)N3C(=NC2=O)SN=C3S(C)(=O)=O)cc1Cl	50.1µM*	-35.0%	44.7µM*	?	89.1µM*	44.7µM*
CCC(=O)c1ccc(OCC(=O)N2CCCC2)c(OC)c1	·	34.0%	15.1%	?	6.9%	50.1µM*
CN(C)c1ccc2c(O)cc(=O)n(C)c2c1	?	23.3%	-21.8%	-0.9%	-28.7%	3.3%
Cc1c(O)nc(SC2CC(=O)N(c3ccccc3)C2=O)[nH]c1=O (configuration not stated)	?	39.6%	-6.1%[57.1 µM]	·	79.4µM*	-4.8%
CC(=O)c1ccc(N2CCN(c3ccc4cc(S(=O)(=O)N5CCC(C)CC5)ccc4n3)CC2)cc1	17.8µM*	40.2%	?	·	6.0%	?
SMILES	G9a block	HP1b chromo inh	JMJD2A Tudor	L3MBTL1 inh	Sfp PPTase inh	BAZ2B inh
N#CCCN(C(=O)CN1CCN(S(=O)(=O)c2ccc3c(c2)OCCO3)CC1)c1ccc(F)cc1	?	15.9%	-25.6%	7.0%	·	12.5%
CCCCC1CCc2[nH]nc(C(=O)O)c2C1 (configuration not stated)	15.7%[2.33 µM]	26.2%	-26.6%	0.5%	·	?
CCc1ccc(NC(=O)Cn2c(=O)oc3cc(S(=O)(=O)N4CCCCCC4)ccc32)cc1	2.7%[59 µM]	7.2%	-30.9%	·	·	-15.8%
Cc1cc(N2CCN(C(=O)c3ccco3)CC2)c2ccccc2n1	?	32.8%	-13.7%	-0.6%	22.2%	-13.9%
CC(C)(C)NC(=O)C(c1ccc(-c2ccccc2)cc1)N(C[C@H]1CC[C@@H]([C@@H]2CC[C@H](CO)O2)O1)C(=O)c1cccc(Cl)c1 (some centres not stated)	·	11.1%	-33.3%	0.1%	·	·
CCOC(=O)N1CCC(NC(=O)c2ccc(CS(=O)c3cccc(Cl)c3)o2)CC1 (configuration not stated)	4.7%	40.0%	-5.4%	·	9.5%	-23.9%
CCCC1CCC(=NNS(=O)(=O)c2ccc(C)c([N+](=O)[O-])c2)CC1 (configuration not stated)	7.08µM*	22.9%	-33.0%[57.1 µM]	1.1%	18.2%	-5.8%
COc1ccc(C(=O)/C=C/c2cn(CC(O)CN3CCOCC3)c3ccccc23)cc1 (configuration not stated)	44.7µM*	-3.0%	-23.5%	?	-21.6%	?
c1cncc(CNc2ncncc2-c2ccc3c(c2)OCO3)c1	·	·	·	·	-20.4%	·
CCn1c(=O)c(C(=O)CN(C)Cc2cccc(OC)c2OC)c(N)n(Cc2ccccc2)c1=O	25.1µM*	?	?	11.6%	63.1µM*	-5.6%
CSc1oc(-c2ccccc2)nc1S(=O)(=O)c1ccc(F)cc1	39.8µM*	57.6%	13.8%	4.5%	-7.1%	7.6%
